Source: PubChem BioAssay (NCI)
Compounds without any hit were thinned out: in the full panel of roughly 79,000, 15% have a hit. Rule as the data show it: active = growth inhibition above about 70%; inactive = the rest.

Legend:
[1] = NCI Yeast Anticancer Drug Screen. Data for the rad50 strain (AID 155);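 also: 0% = growth of vehicle-only cultures of the same strain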; conditions: S. cerevisiae rad50 strain growth inhibition; at 50.0 µM; active compounds read high
Method in brief: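 Cells are treated with compound, grown, and their growth is then scored against vehicle-only cultures of the same repair-deficient yeast strain.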

[2] = NCI Yeast Anticancer Drug Screen. Data for the mec2-1 strain (AID 157); conditions: S. cerevisiae mec2-1 strain, at 50.0 µM, active compounds read high
Method in brief: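 Vehicle-treated cultures served as reference for growth inhibition of compound-exposed mec2-1 yeast.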

[3] = NCI Yeast Anticancer Drug Screen. Data for the sgs1 mgt1 strain (AID 161);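 also: 0% = growth of cultures given vehicle only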; conditions: S. cerevisiae sgs1 mgt1 strain, at 50.0 µM, active compounds read high
Method in brief: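 Mutant yeast exposed to compound; growth scored against vehicle-only wells.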

[4] = NCI Yeast Anticancer Drug Screen. Data for the cln2 rad14 strain (AID 165);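 also: 0% = growth equal to vehicle treated cultures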; conditions: S. cerevisiae cln2 rad14 strain, at 50.0 µM, active compounds read high
Method in brief: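 Each compound was tested on cln2 rad14 yeast. Inhibition of growth was calculated against vehicle-exposed controls.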

[5] = NCI Yeast Anticancer Drug Screen. Data for the bub3 strain (AID 167); conditions: S. cerevisiae bub3 mutant strain, at 50.0 µM, active compounds read high
Method in brief: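 Part of a panel of yeast mutants defective in DNA damage repair or cell cycle regulation. Each strain is grown with compound, and inhibition is calculated relative to solvent-treated cultures.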

[6] = NCI Yeast Anticancer Drug Screen. Data for the mlh1 rad18 strain (AID 175); conditions: S. cerevisiae mlh1 rad18 strain growth inhibition; at 50.0 µM; active compounds read high
Method in brief: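 Vehicle-treated cultures served as the reference for growth inhibition in a yeast strain carrying DNA damage repair alterations exposed to each compound.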

Measured: growth inhibition

Cc1cc(N(CCC#N)CCC#N)ccc1/C(N=Nc1cccc(Cl)c1)=N/NC(=O)c1cc(Cl)ccc1O
inactive: [1] 21% | [2] 4.9% | [3] 26.8% | [4] 10.3% | [5] 33.6% | [6] -59.4%

C1CSCC2(COC2)CS1
inactive: [1] 13% | [2] 13.6% | [3] -9.65% | [4] 5% | [5] -1.55% | [6] 14.2%

C[N+](C)(C)C/C=C/C[N+](C)(C)C
inactive: [1] 9.85% | [2] -3.1% | [3] -5.95% | [4] -22.3% | [5] 0.85% | [6] 1.85%

O=C(CC(=O)Nc1ccccc1)NNC(c1cc(N=Nc2ccc(Br)cc2)ccc1O)P(O)O (configuration not stated)
inactive: [1] -4.65% | [2] 6.25% | [3] -10.4% | [4] -3.2% | [5] -14% | [6] -38%

CC(=O)Nc1c(F)cc(F)cc1[N+](=O)[O-]
inactive: [1] -28.4% | [2] -3.4% | [3] -12.4% | [4] -16.8% | [5] -18.8% | [6] 10.3%

CC(=O)n1cc(CS)c(=O)[nH]c1=O
inactive: [1] -6.2% | [2] 1.2% | [3] -2.5% | [4] -15.2% | [5] -2.6% | [6] -19.4%

O=C(O)CNC(=O)CNC(=O)CNC(=O)CNC(=O)CNC(=O)OCc1ccccc1
inactive: [1] 38.2% | [2] -0.25% | [3] 15.2% | [4] 28.1% | [5] -0.95% | [6] 17.4%

CCCCCCCCCCCCCCCCCC/C(CC)=N/Nc1ccc([N+](=O)[O-])cc1[N+](=O)[O-]
inactive: [1] -21.1% | [2] 3.7% | [3] -12.2% | [4] -25.1% | [5] 11.2% | [6] 5.55%

Nc1cccc(S(=O)(=O)Nc2c(N)nc(SCC(=O)O)[nH]c2=O)c1
inactive: [1] -15% | [2] -15.8% | [3] -19.7% | [4] -9.3% | [5] 11.9% | [6] 21.6%

Cc1cccc(C(C#N)C(=O)CCCC(=O)Nc2ccccc2[N+](=O)[O-])c1 (configuration not stated)
inactive: [1] -44.1% | [2] 9.4% | [3] 5.15% | [4] -36.6% | [5] 6.9% | [6] 11%

CCOc1c2c(nn(C)c1=O)Oc1ccccc1N2CCCN1CCOCC1
inactive: [1] -27.6% | [2] -0.25% | [3] -18.1% | [4] 2.3% | [5] 3.95% | [6] -4.6%

CCOC(=O)C(NC(C)=O)C(=O)OCC
inactive: [1] -3.4% | [2] 10.2% | [3] 3.5% | [4] -12.6% | [5] -7.15% | [6] -16.4%

CCC(C)NCC/C(=C\[Si](C)(C)C)c1ccccc1 (configuration not stated)
inactive: [1] 3.05% | [2] -11.8% | [3] -11.4% | [4] 11.7% | [5] -0.15% | [6] 8.5%

CC1NC(C(=O)O)Cc2cc(O)c(O)cc21 (configuration not stated)
inactive: [1] -21.2% | [2] -36.6% | [3] -30.8% | [4] 5.35% | [5] -34.8% | [6] -49.2%

Cc1ccc(N=Nc2c(C)nn(-c3ccccc3)c2C)c(Br)c1
inactive: [1] 26.6% | [2] 10.8% | [3] 47.5% | [4] 4.1% | [5] 18.9% | [6] 38.6%

N#CCCNCCC[Si]12OCCN(CCO1)CCO2
inactive: [1] 6.5% | [2] 1.35% | [3] 10.5% | [4] 56.9% | [5] 7.15% | [6] 2.4%

NC1=NC(c2ccccc2)N=C(Nc2ccccc2)N1 (configuration not stated)
inactive: [1] 37.2% | [2] 1.4% | [3] 16.4% | [4] -15% | [5] 15.2% | [6] 41.6%

OC(CC1CCCC(CC(O)c2ccccc2)N1CCc1ccccc1)c1ccccc1 (configuration not stated)
inactive: [1] 24.8% | [2] -1.3% | [3] 22.4% | [4] 35.4% | [5] 38.2% | [6] 21.2%

CC1=C(CN(CC(=O)O)CC(=O)O)C(=O)C(C(C)C)=C/C1=C(\c1ccccc1S(=O)(=O)O)c1cc(C(C)C)c(O)c(CN(CC(=O)O)CC(=O)O)c1C
inactive: [1] -3.55% | [2] -24.8% | [3] 11.4% | [4] 4.2% | [5] 0.75% | [6] -8.7%

C#CC(O)C(CC)CCCC (configuration not stated)
inactive: [1] -11.1% | [2] -46.5% | [3] -14.7% | [4] -10.4% | [5] -12.8% | [6] 13.8%

CN1C(=S)CSc2ccccc21
inactive: [1] -8.5% | [2] -4% | [3] -11.3% | [4] 26% | [5] -9.75% | [6] 1.85%

CC1CNC(=S)O1 (configuration not stated)
inactive: [1] -18.2% | [2] -15.5% | [3] 5.05% | [4] -7.05% | [5] -32.1% | [6] -16.7%

O=[N+]([O-])c1ccc(N2CCCC2)cc1
inactive: [1] 14.2% | [2] -8.05% | [3] -6.9% | [4] 0.8% | [5] 13.8% | [6] -16.7%

Clc1cc(Cl)nc(Nc2ccc3c(c2)CCC3)n1
inactive: [1] 23.9% | [2] 10.2% | [3] -1.15% | [4] -4.2% | [5] 3.9% | [6] 39.5%

C/C(=N/NC(N)=O)c1ccc(C)o1
inactive: [1] 1.85% | [2] -3.55% | [3] -4.4% | [4] -0.75% | [5] 1.55% | [6] 0.35%

COc1ccc(-n2c(CCCC(=O)O)nc3c2C(=O)c2ccccc2C3=O)cc1
inactive: [1] 20.4% | [2] 23.8% | [3] 25.5% | [4] 17.1% | [5] 25.1% | [6] 33.5%

OC(c1ccccc1)(c1ccccc1)c1ccccc1CNc1ccccc1
inactive: [1] 45.5% | [2] 30.4% | [3] 26.2% | [4] 8% | [5] 19.8% | [6] 49.8%

Cn1nc2ccccc2cc1=O
inactive: [1] 20.7% | [2] 2.65% | [3] -2.1% | [4] 14.2% | [5] 10.8% | [6] 14.9%

O=C(O)C1CSC(c2ccccc2O)N1 (configuration not stated)
inactive: [1] -17.6% | [2] -2.75% | [3] -4.6% | [4] -26.9% | [5] 5.4% | [6] -8.75%

Clc1ccc2sc(-c3ccccc3)nc2c1
inactive: [1] -22.8% | [2] -18.4% | [3] -4.45% | [4] -23.1% | [5] 7.45% | [6] -3.6%

COc1ccc(C2C(C#N)=C(S)N(C3OC(COC(C)=O)C(OC(C)=O)C(OC(C)=O)C3OC(C)=O)C(c3ccccc3)=C2C(C)=O)cc1 (configuration not stated)
inactive: [1] 44% | [2] 38.4% | [3] 42% | [4] -4.2% | [5] -38.9% | [6] 39%

N#Cc1c(N)nc(N)nc1Nc1ccc(Cl)cc1
inactive: [1] 13.6% | [2] -8.7% | [3] 9.25% | [4] 26.9% | [5] -5.8% | [6] 25.6%

CC(=O)Nc1ccc2c(c1)C(N1CCCCC1)c1ccccc1-2 (configuration not stated)
inactive: [1] -42.2% | [2] -17.8% | [3] 4.2% | [4] -40.1% | [5] -2.6% | [6] -5.4%

CCN(CC)CCN(N)CCN(CC)CC
inactive: [1] 20.6% | [2] -24.8% | [3] -1.2% | [4] -1.5% | [5] -44.2% | [6] -17.2%

CCCCC1(CC)COC2(CCCC2)OC1
inactive: [1] 18.6% | [2] 2.25% | [3] -11.6% | [4] 3.2% | [5] -9.7% | [6] 12.4%

COCC(=O)c1ccccc1-c1ccccc1
inactive: [1] 13.6% | [2] -2.65% | [3] 3.15% | [4] -4.1% | [5] -11.2% | [6] 0.85%

CCc1ccccc1-n1[nH]c(C)c(C=N)c1=O
inactive: [1] -8.2% | [2] -18.1% | [3] -18.2% | [4] -14.1% | [5] -16.7% | [6] -8.15%
